Values joined by “and” are separate entries in the source; they are usually repeats but may differ in a detail not shown here. Equal values may be shown once. About 2,500 (0.74%) of roughly 340,000 compounds were called active. This is one part of a sample in which actives are shown more often than they occur. Unmarked numbers belong to inactive results.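 Rule for the calls: active = inhibition above about 55% (limit read from the data); inactive = the rest.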

This experiment in a line: blockers of Gli reporter signaling – luciferase luminescence, Sufu-KO-LIGHT cells, uHTS, primary screen (AID 588413).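 Note: 0% = DMSO-treated cells and 100% = wells with medium but no cells.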 As to conditions: Sufu-KO-LIGHT fibroblasts, at 5 µM, stronger effect = higher value.
The term inhibition denotes the change of the read-out against control, counted positive when it falls. For the compound `Cc1cc(NC(=O)CN2CCCC(C)C2)n(-c2nc3ccccc3s2)n1` (configuration not stated), the inhibition is 20%.

On to `C=CC[C@H](CC(=O)OC(C)(C)C)C(=O)OC[C@H]1CCCN1C(=O)[C@H](CC=C)CC(=O)N(CCO)Cc1ccccc1`, for which the inhibition is 7.8%.

Consider `O=C(COC(=O)c1ccc(O)cc1O)c1ccc2c(c1)OCCO2`, for which the inhibition is -30.6%.

For the compound `O=C(NCCOCc1ccc(Cl)cc1)c1ncn[nH]1`, the inhibition is 84.5% (active).

Take `CCOC(=O)c1[nH]c2ccccc2c1N=C(C)N(CC)CC`: the inhibition is 4.83%.

In the case of `CC(C)c1ccc(S(=O)(=O)N2CCN(C(=O)c3ccc(N4CCCC4)c([N+](=O)[O-])c3)CC2)cc1`, the inhibition was -1.24%.

For the compound `COc1ccccc1-c1nnc2n1N=C(c1ccc(OC(F)F)c(OCC3CC3)c1)CS2`, the inhibition is 23.1%.

Consider `Cc1ccc(S(=O)(=O)N(Cc2cc3ccccc3[nH]c2=O)CC2CCCO2)cc1` (configuration not stated), for which the inhibition is 64.1% (active).

In the case of `COc1ccccc1N1CCN(Cc2cc(OC)c3c(c2)OCO3)CC1`, the inhibition is 60.1% (active).

`N#CCC(=O)NC(=O)NCC1CC1`: the inhibition is -8.84%.

`Cc1cc(C)nc(N/N=C/c2c(CO)cnc(C)c2O)n1`: the inhibition was 0.23%.

With `CCOP1(=O)C=C(C(C)(C)C)OC1c1ccc(F)cc1` (configuration not stated), the inhibition was 8.49%.

Take `CCN(CC)CCCN=Cc1c(O)n(-c2ccc(C)cc2)c(=O)c2ccccc12`: the inhibition was -0.11%.

For `CC[C@]12c3[nH]c4ccc(OC)cc4c3CCN1C(=O)C(CC(=O)NCc1ccco1)C[C@@H]2C(=O)N1CCN(C(=O)C2CC2)CC1` (some centres not stated), the inhibition was -2.82%.

As for `COc1ccc(CNc2c(CO)cnc3c2cnn3C)cc1`, the inhibition was 25.4%.

Regarding `C/C(=N\Nc1cccc(C(=O)O)c1)c1ccc2c(c1)Nc1ccccc1S2`, the inhibition was -35.5%.

`CO/N=C/c1cn(-c2ccc(Cl)cc2)nn1`: the inhibition is -5.6%.

Regarding `CCc1nc2sc3c(Cl)ncnc3c2c2c1CCCC2`, the inhibition is -1.03%.

With `Cc1ccc(C(=O)C[n+]2cc(-c3ccccc3)n3c2CCCCC3)cc1`, the inhibition is 67.1% (active) and 72.5% (active).

Regarding `CN(CC(=O)NC(=O)Nc1ccccc1F)Cc1ccccc1`, the inhibition is -0.74%.

As to `O=C(Cn1cnc2c(nnn2-c2ccccc2)c1=O)N1CCC(Cc2ccccc2)CC1`, the inhibition was -4.74%.

With `CSc1ncccc1C(=O)Nc1ccc2c(c1)OCO2`, the inhibition is -2.99%.

`CCC(C)(C)NC(=O)C(c1ccc(O)cc1)N(Cc1ccco1)C(=O)CCC(=O)Nc1ccccn1` (configuration not stated): the inhibition was -4.35%.

Turning to `COc1cccc(Oc2ccc(N)cc2)c1`, the inhibition was -23.1%.

For the compound `COCOc1cc(O)c(C(=O)/C=C/c2ccc(OCOC)c(OCOC)c2)c(OCOC)c1`, the inhibition is 3.02%.

Consider `COc1ccc(OC)c(/C=N/NC(=O)c2ccc[n+](CC(=O)c3ccccc3)c2)c1`, for which the inhibition was 91.4% (active).

Consider `CC(=O)Nc1ccc(S(=O)(=O)N2CCN(C(=O)c3ccccc3F)CC2)cc1`, for which the inhibition was 4.91%.
